# According to publication PMC7862700, “An all-to-all approach to the identification of sequence-specific readers for epigenetic DNA modifications on cytosine”:
# Key:
# Assay in all cases: DAPPL (digital affinity profiling via proximity ligation, sequencing); 10 mM Tris-HCl pH 7.5, 50 mM NaCl, 1 mM DTT, 4% glycerol, room temperature, 30 min; GST-TFs on glutathione beads, 16-mer random dsDNA library, 0.1% formaldehyde crosslink after washing; high values mean tight binding
# Details in all cases: protein: recombinant; tags: N-terminal GST; dsDNA, one strand shown
# FLI1 = biological target: T1, FLI1 (Homo sapiens, UniProt Q01543 1-452)
# T1 sequence: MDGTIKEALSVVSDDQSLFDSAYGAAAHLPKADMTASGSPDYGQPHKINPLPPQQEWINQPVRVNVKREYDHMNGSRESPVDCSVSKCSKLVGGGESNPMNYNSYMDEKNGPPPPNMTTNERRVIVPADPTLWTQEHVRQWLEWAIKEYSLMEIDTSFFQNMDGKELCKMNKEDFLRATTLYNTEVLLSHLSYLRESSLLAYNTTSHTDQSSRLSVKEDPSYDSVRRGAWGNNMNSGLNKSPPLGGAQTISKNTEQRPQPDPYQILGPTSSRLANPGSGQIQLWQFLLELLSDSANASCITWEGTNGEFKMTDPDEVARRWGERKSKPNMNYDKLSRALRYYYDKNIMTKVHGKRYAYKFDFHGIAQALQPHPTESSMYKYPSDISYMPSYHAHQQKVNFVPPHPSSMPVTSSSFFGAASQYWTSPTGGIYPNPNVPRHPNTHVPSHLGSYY
# Procedure, shortened: (§1)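 The binding signal reported is, for every hexamer, its read frequency for a factor over its read frequency for the tag-only sample. Reads came from pools of yeast-expressed, GST-fused human transcription factors on glutathione beads, barcoded with DNA and mixed with that sample, which were incubated with 200 nmole of a random double-stranded 16-mer DNA library in Tris/NaCl/DTT/glycerol buffer at room temperature for 30 min. After washing, the pools were crosslinked with 0.1% formaldehyde, proximity-ligated with BsaI/T4 ligase for 1 h at 37 °C, PCR-amplified and sequenced on an Illumina NextSeq500.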
# ELK1 = biological target: T2, ELK1 (Homo sapiens, UniProt P19419 1-428)
# T2 sequence: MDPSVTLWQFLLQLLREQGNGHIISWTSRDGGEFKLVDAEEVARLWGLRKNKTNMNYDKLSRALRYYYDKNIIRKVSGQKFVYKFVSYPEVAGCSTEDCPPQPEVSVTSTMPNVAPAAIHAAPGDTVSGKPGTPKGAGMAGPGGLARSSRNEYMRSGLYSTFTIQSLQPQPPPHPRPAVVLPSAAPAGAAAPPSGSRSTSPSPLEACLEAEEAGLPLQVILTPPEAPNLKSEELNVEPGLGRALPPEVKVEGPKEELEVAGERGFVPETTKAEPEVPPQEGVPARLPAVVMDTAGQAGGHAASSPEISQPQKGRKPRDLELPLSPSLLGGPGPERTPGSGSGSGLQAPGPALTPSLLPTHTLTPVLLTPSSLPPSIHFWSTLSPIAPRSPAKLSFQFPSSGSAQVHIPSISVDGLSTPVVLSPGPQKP
# Procedure, shortened: as §1
# GABPA = biological target: T3, GABPA (Homo sapiens, UniProt Q06546 1-454)
# T3 sequence: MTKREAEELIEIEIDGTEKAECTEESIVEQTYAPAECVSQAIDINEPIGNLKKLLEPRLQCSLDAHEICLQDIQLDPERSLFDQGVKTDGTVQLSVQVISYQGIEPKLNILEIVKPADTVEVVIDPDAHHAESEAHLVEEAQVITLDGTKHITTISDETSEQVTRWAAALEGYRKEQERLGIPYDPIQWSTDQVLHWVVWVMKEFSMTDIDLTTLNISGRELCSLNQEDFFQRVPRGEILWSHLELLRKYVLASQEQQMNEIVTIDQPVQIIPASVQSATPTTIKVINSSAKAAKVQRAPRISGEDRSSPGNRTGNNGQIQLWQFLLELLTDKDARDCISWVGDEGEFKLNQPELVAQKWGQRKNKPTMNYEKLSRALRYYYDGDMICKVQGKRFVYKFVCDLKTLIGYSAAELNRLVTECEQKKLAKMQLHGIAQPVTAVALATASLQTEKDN
# Procedure, shortened: as §1
# ERG = biological target: T4, ERG (Homo sapiens, UniProt P11308 1-479)
# T4 sequence: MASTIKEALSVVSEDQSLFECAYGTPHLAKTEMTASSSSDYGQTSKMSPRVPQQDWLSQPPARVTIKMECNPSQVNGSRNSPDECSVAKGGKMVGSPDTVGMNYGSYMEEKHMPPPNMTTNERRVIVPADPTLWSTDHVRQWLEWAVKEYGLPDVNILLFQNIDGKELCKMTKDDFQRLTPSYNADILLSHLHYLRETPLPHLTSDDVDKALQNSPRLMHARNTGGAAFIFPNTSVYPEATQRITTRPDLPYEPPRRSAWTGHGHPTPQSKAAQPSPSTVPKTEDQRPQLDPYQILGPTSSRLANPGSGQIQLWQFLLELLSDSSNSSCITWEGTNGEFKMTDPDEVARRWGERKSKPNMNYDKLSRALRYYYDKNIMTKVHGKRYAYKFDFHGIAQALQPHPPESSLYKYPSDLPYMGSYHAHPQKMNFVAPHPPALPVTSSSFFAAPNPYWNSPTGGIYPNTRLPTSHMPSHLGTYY
# Procedure, shortened: as §1
# ELF1 = ELF1 (Homo sapiens, UniProt P32519 1-619)
# Procedure, shortened: as §1
# EHF = biological target: T5, EHF (Homo sapiens, UniProt Q9NZC4 1-300)
# T5 sequence: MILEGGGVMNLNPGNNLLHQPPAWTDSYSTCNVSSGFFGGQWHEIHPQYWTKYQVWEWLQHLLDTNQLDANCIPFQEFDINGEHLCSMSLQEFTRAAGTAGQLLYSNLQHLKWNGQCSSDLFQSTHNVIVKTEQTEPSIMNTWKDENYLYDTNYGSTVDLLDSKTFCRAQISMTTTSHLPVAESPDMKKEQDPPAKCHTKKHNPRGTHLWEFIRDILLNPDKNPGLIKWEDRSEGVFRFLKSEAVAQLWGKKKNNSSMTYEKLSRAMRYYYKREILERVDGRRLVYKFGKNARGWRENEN
# Procedure, shortened: as §1
# SPI1 = SPI1 (Homo sapiens, UniProt P17947 1-270)
# Procedure, shortened: as §1
# SPIB = SPIB (Homo sapiens, UniProt Q01892 1-262)
# Procedure, shortened: as §1
# ELK3 = biological target: T6, ELK3 (Homo sapiens, UniProt P41970 1-407)
# T6 sequence: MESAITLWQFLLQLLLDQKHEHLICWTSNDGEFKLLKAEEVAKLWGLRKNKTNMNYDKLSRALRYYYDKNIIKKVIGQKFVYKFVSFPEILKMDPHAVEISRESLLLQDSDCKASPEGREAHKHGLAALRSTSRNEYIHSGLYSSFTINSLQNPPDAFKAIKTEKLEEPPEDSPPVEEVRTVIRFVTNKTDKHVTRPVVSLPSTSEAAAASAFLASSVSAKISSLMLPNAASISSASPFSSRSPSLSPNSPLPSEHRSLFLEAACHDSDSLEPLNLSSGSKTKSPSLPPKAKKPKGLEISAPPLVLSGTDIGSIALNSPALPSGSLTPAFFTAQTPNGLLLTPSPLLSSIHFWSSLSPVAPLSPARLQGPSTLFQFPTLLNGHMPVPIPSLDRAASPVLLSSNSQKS
# Procedure, shortened: as §1
# Chain of SPIB (Q01892 whole entry): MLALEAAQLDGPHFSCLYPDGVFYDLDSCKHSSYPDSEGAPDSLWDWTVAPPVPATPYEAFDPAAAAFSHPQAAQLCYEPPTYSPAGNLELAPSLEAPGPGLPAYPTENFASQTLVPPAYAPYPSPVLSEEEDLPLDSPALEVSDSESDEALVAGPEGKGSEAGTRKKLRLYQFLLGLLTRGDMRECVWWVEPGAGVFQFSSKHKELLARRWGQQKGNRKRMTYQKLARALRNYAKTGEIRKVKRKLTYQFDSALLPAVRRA
# Chain of ELF1 (P32519 whole entry): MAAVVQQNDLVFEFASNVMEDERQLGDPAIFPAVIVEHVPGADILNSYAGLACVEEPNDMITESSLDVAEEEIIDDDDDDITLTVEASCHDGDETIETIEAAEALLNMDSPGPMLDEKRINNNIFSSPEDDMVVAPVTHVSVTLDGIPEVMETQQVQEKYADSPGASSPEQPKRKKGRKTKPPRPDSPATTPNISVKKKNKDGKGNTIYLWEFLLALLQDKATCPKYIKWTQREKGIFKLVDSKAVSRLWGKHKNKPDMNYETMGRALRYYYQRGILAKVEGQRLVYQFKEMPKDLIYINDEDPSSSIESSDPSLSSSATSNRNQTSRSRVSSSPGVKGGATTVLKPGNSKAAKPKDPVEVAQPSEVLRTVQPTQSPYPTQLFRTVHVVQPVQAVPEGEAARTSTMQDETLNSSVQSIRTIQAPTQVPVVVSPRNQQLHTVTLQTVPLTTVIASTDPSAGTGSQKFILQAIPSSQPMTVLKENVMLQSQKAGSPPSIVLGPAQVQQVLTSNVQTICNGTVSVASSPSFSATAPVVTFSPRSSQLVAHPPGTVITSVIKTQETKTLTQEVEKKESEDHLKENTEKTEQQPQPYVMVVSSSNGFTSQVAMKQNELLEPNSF
Sequence,binding signal (FLI1),binding signal (ELK1),binding signal (GABPA),binding signal (ERG),binding signal (ELF1),binding signal (EHF),binding signal (SPI1),binding signal (SPIB),binding signal (ELK3)
TCACGT,"1.28 fold enrichment (6-mer frequency, TF over GST control)","1.3 fold enrichment (6-mer frequency, TF over GST control)","1.31 fold enrichment (6-mer frequency, TF over GST control)","1.29 fold enrichment (6-mer frequency, TF over GST control)","1.17 fold enrichment (6-mer frequency, TF over GST control)","1.14 fold enrichment (6-mer frequency, TF over GST control)","1.24 fold enrichment (6-mer frequency, TF over GST control)","1.18 fold enrichment (6-mer frequency, TF over GST control)","1.16 fold enrichment (6-mer frequency, TF over GST control)"
ATGACT,"1.5 fold enrichment (6-mer frequency, TF over GST control)","1.42 fold enrichment (6-mer frequency, TF over GST control)","1.39 fold enrichment (6-mer frequency, TF over GST control)","1.44 fold enrichment (6-mer frequency, TF over GST control)","1.42 fold enrichment (6-mer frequency, TF over GST control)","1.35 fold enrichment (6-mer frequency, TF over GST control)","1.51 fold enrichment (6-mer frequency, TF over GST control)","1.52 fold enrichment (6-mer frequency, TF over GST control)","1.33 fold enrichment (6-mer frequency, TF over GST control)"
CCGACC,"1.66 fold enrichment (6-mer frequency, TF over GST control)","1.59 fold enrichment (6-mer frequency, TF over GST control)","1.65 fold enrichment (6-mer frequency, TF over GST control)","1.55 fold enrichment (6-mer frequency, TF over GST control)","1.47 fold enrichment (6-mer frequency, TF over GST control)","1.44 fold enrichment (6-mer frequency, TF over GST control)","1.42 fold enrichment (6-mer frequency, TF over GST control)","1.57 fold enrichment (6-mer frequency, TF over GST control)","1.8 fold enrichment (6-mer frequency, TF over GST control)"
AATCAC,"1.03 fold enrichment (6-mer frequency, TF over GST control)","1.08 fold enrichment (6-mer frequency, TF over GST control)","1.15 fold enrichment (6-mer frequency, TF over GST control)","1.08 fold enrichment (6-mer frequency, TF over GST control)","1.14 fold enrichment (6-mer frequency, TF over GST control)","1.08 fold enrichment (6-mer frequency, TF over GST control)","1.12 fold enrichment (6-mer frequency, TF over GST control)","1.07 fold enrichment (6-mer frequency, TF over GST control)","1.12 fold enrichment (6-mer frequency, TF over GST control)"
CCTCCT,"1.72 fold enrichment (6-mer frequency, TF over GST control)","1.45 fold enrichment (6-mer frequency, TF over GST control)","1.57 fold enrichment (6-mer frequency, TF over GST control)","1.45 fold enrichment (6-mer frequency, TF over GST control)","1.5 fold enrichment (6-mer frequency, TF over GST control)","1.42 fold enrichment (6-mer frequency, TF over GST control)","1.7 fold enrichment (6-mer frequency, TF over GST control)","1.61 fold enrichment (6-mer frequency, TF over GST control)","1.48 fold enrichment (6-mer frequency, TF over GST control)"
TTTGTT,"1.26 fold enrichment (6-mer frequency, TF over GST control)","1.29 fold enrichment (6-mer frequency, TF over GST control)","1.31 fold enrichment (6-mer frequency, TF over GST control)","1.28 fold enrichment (6-mer frequency, TF over GST control)","1.29 fold enrichment (6-mer frequency, TF over GST control)","1.35 fold enrichment (6-mer frequency, TF over GST control)","1.22 fold enrichment (6-mer frequency, TF over GST control)","1.17 fold enrichment (6-mer frequency, TF over GST control)","1.3 fold enrichment (6-mer frequency, TF over GST control)"
TATCAT,"1.25 fold enrichment (6-mer frequency, TF over GST control)","1.18 fold enrichment (6-mer frequency, TF over GST control)","1.3 fold enrichment (6-mer frequency, TF over GST control)","1.13 fold enrichment (6-mer frequency, TF over GST control)","1.15 fold enrichment (6-mer frequency, TF over GST control)","1.21 fold enrichment (6-mer frequency, TF over GST control)","1.13 fold enrichment (6-mer frequency, TF over GST control)","1.11 fold enrichment (6-mer frequency, TF over GST control)","1.17 fold enrichment (6-mer frequency, TF over GST control)"
AACCCG,"1.36 fold enrichment (6-mer frequency, TF over GST control)","1.44 fold enrichment (6-mer frequency, TF over GST control)","1.31 fold enrichment (6-mer frequency, TF over GST control)","1.46 fold enrichment (6-mer frequency, TF over GST control)","1.5 fold enrichment (6-mer frequency, TF over GST control)","1.54 fold enrichment (6-mer frequency, TF over GST control)","1.36 fold enrichment (6-mer frequency, TF over GST control)","1.46 fold enrichment (6-mer frequency, TF over GST control)","1.49 fold enrichment (6-mer frequency, TF over GST control)"
